TDP1 cell noCPT = qHTS for Inhibitors of human tyrosyl-DNA phosphodiesterase 1 (TDP1): qHTS in cells in absence of CPT; actives 15% (n = 420,000); DT40 Tdp1-/- hTDP1 cells, no CPT, ATP luminescence, 48 h; Potency, µM (titrated, usually from 46.2 µM), for inactives: at the highest dose activity change, negative = growth inhibition, usual class: inhibitors; note: potency is the fitted concentration of half-maximal effect; % is set by controls: 0 for no effect and ±100 for the full control effect; nearly all actives have a fitted effect of over 55% in size
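A cellular qHTS used chicken DT40 cells lacking endogenous Tdp1 but carrying stably transfected human TDP1. Compounds were applied without camptothecin, and cell growth kinetics were judged by ATP-dependent luminescence after ≥48 hr.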
TGFb inhibitor = qHTS for Inhibitors of TGF-b | HepG2 CAGA-GFP TGF-b/SMAD3 reporter, GFP fluorescence, 18 h; TGF-beta stimulated, 500 pg/mL final | Potency, µM (series often up to 46.1 µM), without a hit: at the top dose activity, negative = inhibition, most hits filed as inhibitors | actives 1.2% (n = 410,000) | AID 588855, 2011; note: potency is the fitted concentration of half-maximal effect; % is set by controls: 0 for no effect and ±100 for the full control effect; nearly all actives have a fitted effect of over 65% in size
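Inhibition was scored as loss of TGF-beta-induced (500 pg/mL final, 18 hours, 37 degrees C) GFP in HEPG2 cells carrying a CAGA-GFP reporter, in DMEM with 1% FBS. Well GFP was summed per cell; Activity was normalised to unstimulated and stimulated DMSO wells, then concentration-response fitting.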
TDP1 cell CPT = qHTS for Inhibitors of human tyrosyl-DNA phosphodiesterase 1 (TDP1): qHTS in cells in presence of CPT; chicken DT40 Tdp1-/-;hTDP1 cells + 20 nM CPT, ATP luminescence, 48 h; Potency, µM (series often up to 46.2 µM), without a hit: at the top dose activity change, negative = growth inhibition, actives largely listed as inhibitors; actives 12% (n = 420,000); AID 686979, 2013; note: potency is the fitted concentration of half-maximal effect; % is set by controls: 0 for no effect and ±100 for the full control effect; nearly all actives have a fitted effect of over 55% in size
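Chicken DT40 Tdp1-/- cells stably complemented with human TDP1 were seeded at 400 cells/well in medium containing 20 nM camptothecin, exposed to pin-transferred compounds, and grown at 37 °C for at least 48 hr. Viability was read as ATP luminescence.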
HepG2 tox = qHTS for Inhibitors of TGF-b: Cytotox Counterscreen; HepG2 CAGA-GFP viability, ATP luminescence, 18 h; Potency, µM (titrated, usually from 46.1 µM), inactives show at the top dose activity change, negative = cytotoxicity, actives largely listed as cytotoxic; actives 0.76% (n = 410,000); AID 588856, 2011; note: potency is the fitted concentration of half-maximal effect
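HepG2 CAGA-GFP cells (1000/well, DMEM with 1% FBS) received compound, then TGF-beta at 500 pg/mL final, and were incubated 18 hours at 37 degrees C. Viability was read by CellTiter-Glo luminescence. Media-only wells were set as complete cell-killing and DMSO as no toxicity.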
IL1B secr inh = qHTS for Inhibitors of Inflammasome Signaling: IL-1-beta AlphaLISA Primary Screen. actives 4.7% (n = 360,000). AID 743279, 2014. activity change, % at 57.5 µM. THP-1 LPS/ATP IL-1B secretion, AlphaLISA, 16 h; active compounds read low; in the data active = activity change below about -50%; inconclusive = mostly about -30% to -49%; note: % is set by controls: 0 for no effect and ±100 for the full control effect
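Secreted IL-1B measured by AlphaLISA bead assay after 16 h compound exposure of THP-1 cells; compounds (final up to 57.5 uM) added 1 h before LPS (250 ng/mL) and ATP (1.25 mM) stimulation; lower signal means less secretion.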
S-ASM inh = Inhibitors of Secretory Acid Sphingomyelinase (S-ASM): qHTS. Sphingomyelin phosphodiesterase (Homo sapiens), P17405. placental ASM, HMU-PC fluorogenic substrate, 60 min. Potency, µM (highest dose often 57.5 µM), for inactives: top-dose activity change, negative = inhibition, usual class: inhibitors. actives 0.006% (n = 340,000). AID 504937, 2011; note: potency is the fitted concentration of half-maximal effect
Target sequence (P17405 47-631 limits assumed): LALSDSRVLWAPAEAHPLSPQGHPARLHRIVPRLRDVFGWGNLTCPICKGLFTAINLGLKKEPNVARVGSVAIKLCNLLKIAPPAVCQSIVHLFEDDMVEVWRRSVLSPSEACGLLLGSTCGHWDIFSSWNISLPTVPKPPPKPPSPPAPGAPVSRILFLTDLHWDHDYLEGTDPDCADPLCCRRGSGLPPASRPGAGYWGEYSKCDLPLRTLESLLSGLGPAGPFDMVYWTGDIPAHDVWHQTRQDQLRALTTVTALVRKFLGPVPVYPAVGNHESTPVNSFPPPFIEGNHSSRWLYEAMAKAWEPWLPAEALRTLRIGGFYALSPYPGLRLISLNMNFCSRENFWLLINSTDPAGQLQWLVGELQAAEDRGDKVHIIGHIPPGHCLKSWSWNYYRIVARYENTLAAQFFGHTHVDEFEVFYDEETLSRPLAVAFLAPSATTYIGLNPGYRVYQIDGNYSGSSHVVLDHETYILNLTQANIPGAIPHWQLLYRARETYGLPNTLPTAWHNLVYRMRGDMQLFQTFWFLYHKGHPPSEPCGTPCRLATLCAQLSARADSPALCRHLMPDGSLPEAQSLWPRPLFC
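Human placenta-derived ASM preincubated with compound 10 min at room temperature, then reacted with 9 uM (final) fluorogenic HMU-PC substrate for 60 min at 37 C. Stop solution raises pH to 10; fluorescence read at Ex 386/Em 447 nm.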
Starred values were filed as active, the others as inactive; i = inactive; ? = inconclusive; . = no result shown; [ ] = remark or other dose. Most compounds without a hit are left out; they make up all but 19% or so of the library. Unless noted, calls come from the whole dose curve; as a rule, active = well fitted curve in the direction sought with a large enough effect; inconclusive = small, poorly fitted or top-dose-only effect, or another doubt; inactive = no such curve, though single readings can be large; an effect the other way counts as inactive or inconclusive.

SMILES	TDP1 cell noCPT	TGFb inhibitor	TDP1 cell CPT	HepG2 tox	IL1B secr inh	S-ASM inh
O=[N+]([O-])c1cccc(/C=C/c2ccccn2)c1	7%	-14%	-1%	-32%	-30	-1%
COC(=O)c1sc(C(C)(C)C)cc1CSc1ccccc1	4%	18%	14%	-15%	9	-4%
CCOC(=O)CNCCC(=O)c1ccc(Br)cc1	6.5µM*	0%	5.8µM*	-13%	?	.
CCN(C(=O)Cn1nnc2sc(-c3ccccc3)cc2c1=O)c1cccc(C)c1	?	-10%	16µM*	-1%	.	.
CCOc1ccc(NC2=C(OC)C(=O)c3ccccc3C2=O)cc1	?	11µM*	21µM*	-83%	-83*	-14%
Clc1ccc(N2O[C@H]3C=C[C@@H]2C3)nc1	?	-21%	21µM*	-34%	?	.
CCCCNC(=S)N/N=C/c1ccc(C)s1	?	1%	?	-8%	0	-3%
NC(=O)Cn1c(=O)n(Cc2ccco2)c(=O)c2c3c(sc21)CCCCC3	-22%	0%	-15%	-2%	25	-3%
Cc1ccc(Cl)cc1NS(=O)(=O)c1ccccc1	?	-3%	-6%	-18%	18	-3%
Cc1ccc(NC(=O)c2c(Nc3ccccc3C)sc(C(=O)c3ccccc3)c2N)cc1	5.8µM*	?	?	-54%	.	.
CN1CCN(c2oc(/C=C/c3ccc(F)cc3)nc2C#N)CC1	?	.	?	-10%	.	.
Cc1nn(C(=O)CCC(=O)NCc2ccc(OC(C)C)cc2)c2ccccc12	13%	6%	8%	1%	0	-3%
O=C(C1=C[C@@H](c2ccc(C(F)(F)F)cc2)C[C@@H](OCCCCO)O1)N1CCN(Cc2ccc3c(c2)OCO3)CC1	?	-40%	18µM*	-18%	?	2%
CCCCCCCCCCCCCCCCCCO	-3%	.	-15%	.	.	.
Cc1ccc(Nc2sc(C(=O)c3ccccc3)c(N)c2C(=O)NC(C)C)cc1	?	?	?	-29%	.	.
Cn1c(CNC(=O)c2ccc(Cl)cc2)nnc1SCC(=O)N1CCOCC1	-10%	0%	3%	-40%	-8	6%
CN1CCN(C(=S)c2cn(Cc3ccc(Br)cc3)c3ccccc23)CC1	?	?	21µM*	-29%	-11	-15%
CC(=O)c1ccc(NC(=O)C2=CC(c3ccc(C)cc3)=NS(=O)(=O)N2C)cc1	4.1µM*	?	8.2µM*	-17%	.	.
Cc1ccc(C(=O)N/N=C/C2=Cc3ccccc3OC2C)cc1 (stereo not given)	15µM*	14%	?	-1%	-20	393%
COc1ccc(CN(C)C(=O)c2cc(-c3ccccc3)nc3ccc(C)cc23)c(OC)c1OC	16µM*	-8%	18µM*	-34%	-64*	-3%
COc1cc(/C=N/Nc2nc(C)nc3c2cnn3-c2ccccc2)ccc1O	2.9µM*	-15%	2.9µM*	-12%	-100*	203%
O=C(Nc1ccc2nc(-c3cccs3)c(-c3cccs3)nc2c1)N1CCOCC1	13µM*	33%	?	-10%	-60*	353%
CC(=O)n1cc(/C=N/NC(N)=S)c2ccccc21	-102%	-20%	?	2%	-15	-6%
CC(C)(C)n1nnnc1C(c1cc2ccccc2o1)N1CCCC1 (stereo not given)	-29%	.	-13%	.	23	.
CCC(=O)N1CCc2cc(S(=O)(=O)CCC(=O)NCc3ccc(F)cc3)ccc21	3.3µM*	0%	6.5µM*	-37%	.	.
SMILES	TDP1 cell noCPT	TGFb inhibitor	TDP1 cell CPT	HepG2 tox	IL1B secr inh	S-ASM inh
CC(=O)[C@H]1CC[C@@H](c2ccccc2)N(S(=O)(=O)c2ccc(C)cc2)C1	?	.	?	.	7	.
CCc1nnc(N/N=C/c2ccc(O)c(OC)c2)n1N	0%	18µM*	?	-104%	0	11%
COc1cc(NC(=O)C2CCCN2C(=O)C2CCC(C)CC2)cc(OC)c1OC (stereo not given)	?	10%	?	-16%	33	3%
Cc1cccc(CN2C(=O)c3ccccc3S(=O)(=O)c3ccc(C(=O)N(C)Cc4ccccc4)cc32)c1	?	-16%	16µM*	-12%	.	.
COc1ccc(CCC(=O)NCc2nc3cccnc3n2Cc2ccc(F)cc2)cc1	?	?	?	-29%	.	.
COc1cc(O)c(C(CCN2CCOCC2)c2ccc(N(C)C)cc2)c(OC)c1 (stereo not given)	?	-12%	15µM*	7%	-13	3%
COc1ccc(Nc2nc(-c3ccccc3)nc3ccccc23)cc1S(=O)(=O)N1CCOCC1	8.2µM*	?	15µM*	-33%	-74*	-8%
COc1cc(Nc2nc(SCc3cccc(Cl)c3)nc3ccccc23)cc(OC)c1	?	-29%	?	-24%	.	.
CCOc1ccc(NC(=O)Nc2cccnc2)cc1	?	-40%	?	-70%	14	0%
COc1ccc(C(=O)NCC(C)(C)SCc2c(C)cc(C)cc2C)cc1	16µM*	?	23µM*	-37%	-72*	-17%
COc1ccccc1OCCSc1nc2ccccc2n1CC(N)=O	-6%	1%	5%	-2%	27	0%
COc1cccc(C(=O)NCC2Cc3c(F)ccc(-c4ncccn4)c3O2)c1OC (stereo not given)	?	.	-7%[9.04 µM]	.	.	.
COC(=O)COc1cccc(NC(=O)c2ccc(Cl)cc2)c1	?	-28%	?	-35%	?	-3%
Cc1c(C(=O)N(C)Cc2ccc(OC(F)F)cc2)oc2ccccc12	-22%	-9%	-26%	-130%	23	-2%
CCc1ccccc1NC(=O)CCNS(=O)(=O)c1ccc2c(c1)CCN2C(=O)C1CC1	18µM*	-6%	?	-8%	.	.
CCOc1ccc2nc(NC(=O)c3cnc(C)cn3)sc2c1	21µM*	?	15µM*	-19%	-10	-1%

Bioassay records: PubChem BioAssay, National Center for Advancing Translational Sciences (NCATS)
